Compounds with a hit are over-represented: about 3.1% of the library has one in this group of screens.
Peg3 prom inh – reduces Peg3 promoter-driven luciferase expression in HeLa; hit rate 1.7% among 360,000; HeLa PEG-Prom luciferase reporter, luminescence, overnight; inhibition, % at 20 µM;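 active = inhibition of at least 50% at 20 µM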
CF NFkB block – blocks PAF-induced NF-kB reporter in cystic fibrosis cells. KKLEB NF-kB-GFP reporter, GFP fluorescence overnight. inhibition, % at 5 µM. hit rate 0.86% among 360,000;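 active = at least 50% inhibition at 5 µM, scaled per plate between neutral and stimulator controls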;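 also: PAF is a Pseudomonas aeruginosa culture filtrate used as stimulus; plate controls were PAF-stimulated DMSO wells for no effect and unstimulated DMSO wells for full effect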
C8 TRAIL sens – sensitizes caspase-8 expressing cells to TRAIL | hit rate 1% among 360,000 | AID 624354 | inhibition (viability loss, TRAIL sensitization), % at 10 µM | NB7+C8 cells + TRAIL, ATPlite viability luminescence;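 active = compounds causing at least 50% loss of cell viability in the single-dose screen, relative to plate controls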
PPC-1+TRAIL kill – kills PPC-1 cancer cells in the presence of TRAIL; PPC-1 cells + TRAIL, ATPLite viability luminescence; cell killing (% activity), % at 4 µM or 5 µM; hit rate 0.41% among 220,000; AID 1443;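 active = cell killing above 50% in the first pass at 4 µM, then a duplicate retest at 5 µM averaging 50% or more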;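 also: plate controls were cells with TRAIL plus DMSO for no effect and medium-only wells lacking cells for full effect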
HIF-2a block – HIF-2a inhibition | 786-0 RCC cells HIF-2a reporter, luciferase luminescence, overnight | inhibition, % at 18.8 µM | hit rate 0.72% among 360,000;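 active = inhibition of the luminescence signal of 40% or more relative to plate controls, in a single-dose primary screen at 18.75 µM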
KKLEB cytotox – CF airway cell cytotoxicity counter-screen; KKLEB CF airway cells viability, ATPlite luminescence, overnight; stronger effect = lower value; cells stimulated with P. aeruginosa culture filtrate; activity change (cytotoxicity), % at 5 µM; hit rate 0.36% among 360,000; AID 602141;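 active = corrected activity change at or below -50% at 5 µM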
* marks the source's active call; other numbers are inactive results; · = no result given.

SMILES | Peg3 prom inh | CF NFkB block | C8 TRAIL sens | PPC-1+TRAIL kill | HIF-2a block | KKLEB cytotox
Cc1cccnc1Nc1nc(-c2ccccc2)cs1 | -316 | -17 | 11 | · | -190 | -10
NC(COCc1ccccc1)c1csc(NC(=O)Nc2cccc(Cl)c2)n1 (configuration not stated) | 96* | 17 | 10 | · | 5 | -32
C=C1C(=O)[C@]23C[C@H]1CCC2[C@@]1(C)C(C[C@@H]3O)[C@](C)(C(=O)O)C[C@H](O)[C@@H]1O (some centres not stated) | -1 | -12 | -6 | · | 8 | 16
c1ccc2c(C[C@@H]3CNCCN3CC3CCCCC3)cccc2c1 | 94* | 11 | 0 | · | 8 | -3
Cc1c(CCOC(=O)C23CC4(C)CC(C)(CC(C)(C4)C2)C3)sc[n+]1CC(=O)c1ccccc1 | 113* | 23 | 0 | 20 | 13 | -12
CN(C1CCCCC1)S(=O)(=O)c1cn(C)c(=O)n(C)c1=O | 0 | -2 | -16 | · | 15 | 7
CSc1cccc(NC(=S)N(CCCN2CCCC2)Cc2cccn2Cc2ccc(Cl)cc2)c1 | 108* | 17 | 16 | 13 | -10 | -13
COc1cc(OC)c(OC)cc1/C=C1\CCC/C(=C\c2cc(OC)c(OC)cc2OC)C1=O | 72* | 7 | 2 | · | 17 | -8
CCOC(=O)c1ccc(NC(=O)c2cnccn2)cc1 | -189 | -20 | -3 | 10 | -207 | 1
Cc1ccc(S(=O)(=O)N[C@@H](Cc2ccccc2)C(=O)CCl)cc1 | 101* | 72* | 1 | 11 | -30 | -13
CC(C)C(=O)NC(c1ccc([N+](=O)[O-])cc1)c1c(O)ccc2ccccc12 (configuration not stated) | 52* | 10 | 5 | 3 | -18 | -37
O=C(Nc1nc(=O)c2ccccc2s1)c1ccc(F)cc1 | -268 | -19 | 55* | 18 | -289 | 4
CO[C@H]1CN(C)C(=O)c2ccc(NS(=O)(=O)c3ccccc3F)cc2OC[C@H](C)NC[C@@H]1C | · | · | -8 | · | 9 | ·
Cc1ccccc1Cn1ccc(NC(=O)c2cnn3c(C(F)(F)F)cc(-c4ccco4)nc23)n1 | 51* | 28 | 49 | -5 | 0 | 0
O=C(/C=C/c1ccc(Cl)cc1Cl)N1CCc2ccccc21 | -209 | -20 | 61* | 38 | -238 | -10
COc1cc(OC)cc(C(=O)Nc2ccc(S(=O)(=O)N3CCOCC3)cc2)c1 | 12 | -12 | 7 | · | 21 | 8
CCOCCc1nnc(NC(=O)CCS(=O)(=O)c2ccccc2)s1 | -3 | 8 | -8 | · | -11 | 6
CC1=C(C(=O)N(C(C)C)C(C)C)CC(CC(=O)NC2CCCC2)C(=O)N1Cc1ccc(C(C)(C)C)cc1 (configuration not stated) | 10 | -8 | 5 | · | 1 | -2
Cc1cccc2[nH]c3c(=O)n(CCN4CCNCC4)cnc3c12 | 7 | 3 | 25 | 24 | 3 | -1
Cc1ccc(/C=N/NC(=O)c2cc(-c3ccncc3)nc3ccccc23)o1 | 4 | 36 | 13 | · | 22 | -16
O=C(CCl)c1ccc2c(c1)CCN2C(=O)C1CCCCC1 | 105* | -8 | 13 | 7 | -19 | -4
N#C/C(=C\c1ccc(C#N)cc1)C(=O)c1ccccc1 | 5 | 1 | 3 | 4 | 14 | -2
CCC(C)n1c(=S)[nH]c2c(sc3ccc([N+](=O)[O-])cc32)c1=O (configuration not stated) | 10 | 54* | 6 | 4 | 4 | -50
O=C(/C=C/c1ccccc1)Nc1cc(NC(=O)/C=C/c2ccccc2)cc(C(=O)O)c1 | 14 | -6 | -2 | · | 19 | 16
COc1ccc(C(=O)Nc2cccc(-c3ccc(N4CCOCC4)nn3)c2)cc1OC | -183 | -9 | 64* | · | -243 | -5
SMILES | Peg3 prom inh | CF NFkB block | C8 TRAIL sens | PPC-1+TRAIL kill | HIF-2a block | KKLEB cytotox
COc1ccc(N2CCN(CC(=O)c3ccccc3)CC2)cc1 | -15 | 5 | -4 | · | -6 | 15
CCC(CC)c1nnc(NC(=O)c2cccc(S(=O)(=O)N3CCc4ccccc43)c2)s1 | 9 | 5 | 0 | 19 | 3 | -1
NC(=S)NN=Cc1nccc2c(N)cccc12 | -2 | 26 | 21 | · | -94 | 8
CCOC(=O)c1cnc2c(-c3ccc(Cl)cc3)cnn2c1C | -239 | -16 | 51* | · | -253 | -20
CC1(C(=O)NS(=O)(=O)c2ccc(F)cc2F)CCN1C(=O)c1ccccc1CCc1ccccc1 (configuration not stated) | 8 | -2 | -4 | · | 5 | -2
CCCc1ccc(-c2cc(NC(=O)CSc3nnc(N)s3)n(-c3ccccc3)n2)cc1 | -245 | -25 | 63* | 32 | -255 | -8
CCOC(=O)c1ccc2ncc(C(=O)OCC)c(Nc3ccc(N4CCOCC4)cc3)c2c1 | 88* | 65* | 26 | 15 | 8 | -4
COc1cccc(/C=N/Nc2ncnc(Cl)c2N)c1O | 85* | 46 | 59* | 60* | 63* | -33
O=C(N/N=C/c1sc2ccccc2c1O)c1ccccc1 | 27 | 2 | 53* | 27 | -164 | -8
Cc1cc(/C=C2\Cc3ccccc3C2=O)c(C)n1-c1ccccc1 | 49 | -15 | 71* | 23 | 44* | -35
C[C@]12C=CC(=O)C=C1CC[C@@H]1[C@@H]2[C@@H](O)C[C@@]2(C)[C@H]1CC[C@]2(O)C(=O)COC(=O)CCC(=O)NCCc1ccc(O)cc1 | -23 | 80* | -4 | · | 13 | 34
O=C(NCC(=O)N1CCCC1)NN=Cc1ccccc1O | -126 | -7 | 10 | · | -54 | -17
COc1ccc(/C=N/Nc2ncnc(Cl)c2N)cc1OC | -45 | -5 | -12 | 13 | -35 | -5
CCc1noc(C)c1C(=O)NNC(=O)c1ccc(N(CC)CC)cc1 | -16 | -30 | 7 | · | 1 | -1
CCOC(=O)c1sc(NC(=O)CSc2nnc(C(C)C)n2CC)nc1C | 52* | -4 | -4 | 12 | 5 | -9
COc1cc(C(=O)O[C@H]2CC(C)=CC[C@@]3(C)CC[C@@](O)(C(C)C)[C@H]23)ccc1O | 26 | 8 | 8 | · | 20 | -17
CCCc1cc(=O)[nH]c(SCC(=O)Nc2cc(S(=O)(=O)N3CCCCC3)ccc2C)n1 | 5 | 2 | 50* | · | 23 | 3
Nc1ccc2cc3[nH]c4cc(N)ccc4c3nc2c1 | 28 | -469 | 63* | · | -41 | -4
COc1ccc(-c2cc(C(=O)N3CCCC3)no2)cc1 | -56 | 8 | 62* | · | -8 | -8
CCCCOc1ccc(C(=O)N/N=C/c2ccc(OCCN3CCCCC3)c(OC)c2)cc1 | 65* | -9 | 15 | 13 | 12 | -4
CCc1ccccc1NC(=O)NC1CCCCCCC1 | -4 | -7 | -10 | · | -22 | 0
COC(=O)C1=CN(c2cccc(OCc3ccccc3)c2)C(N)=C(C#N)C1c1cccc(F)c1 (configuration not stated) | · | · | 7 | · | 0 | ·
COc1cc([N+](=O)[O-])cc(/C=N/NC(=O)c2ccc(NC(=O)c3ccc(C)cc3)cc2)c1O | 47 | 82* | 21 | 17 | 28 | -75*
CC1CCCC(C)N1c1ccc(S(=O)(=O)N2CCOCC2)cc1Cl (configuration not stated) | 17 | -2 | -11 | · | 7 | -1

Compound activity (PubChem)
